The results in this text go back to the supplement of paper PMC12645437, “Orthogonal IMiD-Degron Pairs Induce Selective Protein Degradation in Cells” (ACS Chemical Biology, 2025).

The target in the assay is T1, CRBN, Q96SW2.
T1 chain: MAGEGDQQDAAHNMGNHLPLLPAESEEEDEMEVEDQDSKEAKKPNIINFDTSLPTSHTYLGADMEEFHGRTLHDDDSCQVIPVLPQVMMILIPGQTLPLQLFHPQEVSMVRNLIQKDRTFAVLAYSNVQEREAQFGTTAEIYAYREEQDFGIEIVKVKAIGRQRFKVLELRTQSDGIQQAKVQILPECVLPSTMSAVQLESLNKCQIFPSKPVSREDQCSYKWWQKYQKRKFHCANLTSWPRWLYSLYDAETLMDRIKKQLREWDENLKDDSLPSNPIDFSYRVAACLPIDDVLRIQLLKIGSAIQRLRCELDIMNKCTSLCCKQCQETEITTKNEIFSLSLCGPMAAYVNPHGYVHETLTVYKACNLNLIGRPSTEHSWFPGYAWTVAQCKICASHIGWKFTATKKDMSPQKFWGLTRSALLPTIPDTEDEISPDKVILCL
The assay is described as follows: log2 fold change of degron read counts, EGFP-low vs EGFP+ sorted cells (limma voom), compound-induced degradation; higher = more compound-induced degradation of the degron-EGFP fusion; degrons are variants of IKZF1/3 zinc finger 2; compound dose not given here. The settings on record: Jurkat, 18 h.

Where [1] appears, read: compound: compound 19 (5-tert-butyl-thalidomide).
The mark [2] stands for this setting: compound: compound 22 (5-morpholino-thalidomide).
The mark [3] stands for this setting: compound: compound 33 (diphenyl IMiD analogue).

In all, about 8,300 sequences were measured (“log2 fold change of degron read counts, EGFP-low vs EGFP+ sorted cells (limma voom), compound-induced degradation”: median about -1.1, highest 2% from about 3.2 on). Shown is part of a subset that was picked to be rich in the highest values.
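Further: pooled lentiviral library of zinc finger degron-EGFP fusions in mCherry-positive Jurkat cells, FACS-sorted after compound exposure, with degron abundance counted by next-generation sequencing.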

As to FRCPQCGARFTQKGNLLRHIKL [46F_47R_49P_50Q_52G_53A_54R_55F_67L_, Q9UKT9], the “log2 fold change of degron read counts” value by setting is: under setting [1], -2.3; under setting [2], -2.09; under setting [3], -1.12; (compound: thalidomide) -1.27.

FLCPQCGAKFTQKGNLLRHIKL [46F_47L_49P_50Q_52G_53A_54K_55F_67L_, Q9UKT9]: the “log2 fold change of degron read counts” value is -2.44 under setting [1], -2.82 under setting [2], -1.39 under setting [3] and -0.831 (compound: thalidomide).

For the sequence FKCEVCGAQFTQKGNLLRHIKL [46F_47K_49E_50V_52G_53A_54Q_55F_67L_, Q9UKT9], the “log2 fold change of degron read counts” value runs as follows: under setting [1], -0.0625; under setting [2], -2.24; under setting [3], -2.07; (compound: thalidomide) -0.411.

In the case of FFCEICGRAFTQKGNLLRHIKL [46F_47F_49E_50I_52G_53R_54A_55F_67L_, Q9UKT9], the “log2 fold change of degron read counts” value by setting is: under setting [1], 0.601; under setting [2], -0.248; under setting [3], 0.402; (compound: thalidomide) -1.11.

Turning to FKCEICGHPFTQKGNLLRHIKL [46F_47K_49E_50I_52G_53H_54P_55F_67L_, Q9UKT9], the “log2 fold change of degron read counts” value under setting [1] is -2.59, the “log2 fold change of degron read counts” value under setting [2] was -2.5, the “log2 fold change of degron read counts” value under setting [3] was -2.61 and the “log2 fold change of degron read counts” value (compound: thalidomide) was -0.946.

As for FKCPICGRFFTQKGNLLRHIKL [46F_47K_49P_50I_52G_53R_54F_55F_67L_, Q9UKT9], the “log2 fold change of degron read counts” value reads like this: under setting [1], -1.81; under setting [2], -1.89; under setting [3], -2.21; (compound: thalidomide) -1.32.

As to FRCDICGANFTQKGNLLRHIKL [46F_47R_49D_50I_52G_53A_54N_55F_67L_, Q9UKT9], the “log2 fold change of degron read counts” value was -1.48 under setting [1], -1.55 under setting [2], 0.418 under setting [3] and -0.326 (compound: thalidomide).

As to FDCNVCGAYFTQKGNLLRHIKL [46F_47D_49N_50V_52G_53A_54Y_55F_67L_, Q9UKT9], the “log2 fold change of degron read counts” value runs as follows: under setting [1], -1.56; under setting [2], -2.08; under setting [3], -0.374; (compound: thalidomide) -0.686.

Regarding FICSVCGHEFTQKGNLLRHIKL [46F_47I_49S_50V_52G_53H_54E_55F_67L_, Q9UKT9], the “log2 fold change of degron read counts” value reads like this: under setting [1], -3.46; under setting [2], -3.92; under setting [3], -3.21; (compound: thalidomide) -3.41.

Regarding FQCPVCGAQFTQKGNLLRHIKL [46F_47Q_49P_50V_52G_53A_54Q_55F_67L_, Q9UKT9], the “log2 fold change of degron read counts” value under setting [1] came out at 0.712, the “log2 fold change of degron read counts” value under setting [2] turned out to be 2.48, the “log2 fold change of degron read counts” value under setting [3] amounted to 2.51 and the “log2 fold change of degron read counts” value (compound: thalidomide) worked out at 3.59.

With FGCPVCGAQFTQKGNLLRHIKL [46F_47G_49P_50V_52G_53A_54Q_55F_67L_, Q9UKT9], the “log2 fold change of degron read counts” value under setting [1] amounted to 3.8, the “log2 fold change of degron read counts” value under setting [2] is 2.65, the “log2 fold change of degron read counts” value under setting [3] came to 1.73 and the “log2 fold change of degron read counts” value (compound: thalidomide) is 1.07.

In the case of FHCPVCGAQFTQKGNLLRHIKL [46F_47H_49P_50V_52G_53A_54Q_55F_67L_, Q9UKT9], the “log2 fold change of degron read counts” value is, setting by setting: under setting [1], 1.78; under setting [2], 2.55; under setting [3], 2.19; (compound: thalidomide) 1.13.

In the case of FICPVCGAQFTQKGNLLRHIKL [46F_47I_49P_50V_52G_53A_54Q_55F_67L_, Q9UKT9], the “log2 fold change of degron read counts” value was -0.745 under setting [1], 2.74 under setting [2], 2.89 under setting [3] and 2.73 (compound: thalidomide).

In the case of FNCPVCGAQFTQKGNLLRHIKL [46F_47N_49P_50V_52G_53A_54Q_55F_67L_, Q9UKT9], the “log2 fold change of degron read counts” value reads like this: under setting [1], 2.01; under setting [2], 1.68; under setting [3], 0.869; (compound: thalidomide) 0.953.

For the sequence FDCPVCGAQFTQKGNLLRHIKL [46F_47D_49P_50V_52G_53A_54Q_55F_67L_, Q9UKT9], the “log2 fold change of degron read counts” value is, setting by setting: under setting [1], 1.44; under setting [2], 0.833; under setting [3], 1.04; (compound: thalidomide) 2.23.

For the sequence FLCDVCGALFTQKGNLLRHIKL [46F_47L_49D_50V_52G_53A_54L_55F_67L_, Q9UKT9], the “log2 fold change of degron read counts” value by setting is: under setting [1], -2.27; under setting [2], -2.28; under setting [3], -1.03; (compound: thalidomide) -1.23.

As to FNCPVCGAVFTQKGNLLRHIKL [46F_47N_49P_50V_52G_53A_54V_55F_67L_, Q9UKT9], the “log2 fold change of degron read counts” value runs as follows: under setting [1], 0.592; under setting [2], 0.118; under setting [3], 0.729; (compound: thalidomide) 0.198.
